Among the data in the supplement of paper PMC9446081 are relative enzymatic activity values, retold here.

Structures are written as SMILES. ± gives the standard deviation of the averaged measurements.

The target in one test is Guanlyate kinase (UniProt Q0TBG1). As to the kind of experiment: relative enzymatic activity vs untreated control (fraction); higher = less inhibition. The conditions noted are these: 100 µM; incubation time: 2 h at 37 C. On the procedure: (§1)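 In vitro enzymatic inhibition assays (ProFoldin kits) for 12 purified essential E. coli enzymes or complexes, each treated with 218 active antibacterial compounds at 100 µM for 2 h at 37°C. Read-outs were fluorescence or absorbance (phosphate detection, dye binding), converted to activity via standard curves and expressed relative to untreated DMSO controls.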
Guanlyate kinase, sequence (Q0TBG1 whole entry): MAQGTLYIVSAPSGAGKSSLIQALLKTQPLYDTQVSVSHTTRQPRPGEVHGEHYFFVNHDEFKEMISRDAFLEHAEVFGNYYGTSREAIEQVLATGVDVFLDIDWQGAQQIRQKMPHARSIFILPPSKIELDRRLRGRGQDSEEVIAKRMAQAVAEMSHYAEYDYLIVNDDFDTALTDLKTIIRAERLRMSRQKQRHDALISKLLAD
`Cc1c(N)nc([C@H](CC(N)=O)NC[C@@H](N)C(N)=O)nc1C(=O)N[C@H](C(=O)N[C@@H](C)[C@H](O)[C@@H](C)C(=O)N[C@@H](C(=O)NCCc1nc(-c2nc(C(=O)NCCC[S+](C)C)cs2)cs1)[C@@H](C)O)[C@@H](O[C@H]1O[C@H](CO)[C@H](O)[C@@H](O)[C@H]1O[C@H]1O[C@H](CO)[C@@H](O)[C@H](OC(N)=O)[C@@H]1O)c1cnc[nH]1`: the relative enzymatic activity came to 1.03 ± 0.061.

As to `CN(C)[C@@H]1C(=O)[C@@H](C(N)=O)C(=O)[C@@]2(O)C(=O)[C@H]3C(=O)c4c(O)ccc(Cl)c4[C@@](C)(O)[C@H]3C[C@@H]12`, the relative enzymatic activity was determined as 0.879 ± 0.079.

`O=S(=O)(O)O.Oc1cccc2cccnc12` showed a relative enzymatic activity of 0.981 ± 0.14.

In turn, `CC(=O)Oc1ccc(Cl)c2cccnc12` had a relative enzymatic activity of 0.892 ± 0.12.

`CN(C)[C@@H]1C(=O)C(C(N)=O)=C(O)[C@@]2(O)C(O)=C3C(=O)c4c(O)cccc4[C@](C)(O)[C@H]3C[C@@H]12` yielded a relative enzymatic activity of 0.836 ± 0.089.

Regarding `Cc1c(N)nc([C@H](CC(N)=O)NC[C@@H](N)C(N)=O)nc1C(=O)N[C@H](C(=O)N[C@@H](C)[C@H](O)[C@@H](C)C(=O)N[C@@H](C(=O)NCCc1nc(-c2nc(C(=O)NCCC[S+](C)C)cs2)cs1)[C@@H](C)O)[C@@H](O[C@H]1O[C@H](CO)[C@H](O)[C@@H](O)[C@H]1O[C@H]1O[C@H](CO)[C@@H](O)[C@H](OC(N)=O)[C@@H]1O)c1c[nH]cn1`, the relative enzymatic activity was found to be 0.96 ± 0.12.

For `Oc1cc(Cl)ccc1Oc1ccc(Cl)cc1Cl`, the relative enzymatic activity amounted to 1 ± 0.059.

With `O=[N+]([O-])C(Br)(CO)CO`, the relative enzymatic activity amounted to 0.943 ± 0.084.

`CCCCCCCCCCCCCCCC[n+]1ccccc1`: the relative enzymatic activity amounted to 0.0415 ± 0.016.

Compound `Cn1ncnc2c(=O)n(C)c(=O)nc1-2` returned a relative enzymatic activity of 0.88 ± 0.059.

In the case of `COP(=S)(OC)Oc1cc(Cl)c(Cl)cc1Cl`, the relative enzymatic activity amounted to 1.07 ± 0.027.

`CC(=O)[O][Hg][c]1ccccc1`: the relative enzymatic activity was found to be 3.32 ± 0.43.

`O=[N+]([O-])c1ccc(N(CCO)CCO)c2c1no[n+]2[O-]` returned a relative enzymatic activity of 0.448 ± 0.049.

With `CCCCCCCCCCCCCCCC[N+](C)(C)C.[Br-]`, the relative enzymatic activity is 0.6144 ± 0.0056.

Regarding `O=C1C=C2C(=CCOC2O)O1` (stereo not drawn), the relative enzymatic activity amounted to 1.09 ± 0.049.

Regarding `CN[C@H]1C[C@@H](N)[C@H](O)[C@@H](O[C@@H]2O[C@H](CO)[C@H](O)[C@@H]3O[C@@]4(O[C@H]23)O[C@H]([C@@H](N)CO)[C@H](O)[C@H](O)[C@H]4O)[C@@H]1O`, the relative enzymatic activity worked out at 0.933 ± 0.098.

Turning to `CN1C(=O)[C@]23CC4=CC=C[C@H](O)[C@H]4N2C(=O)[C@@]1(CO)SS3`, the relative enzymatic activity was 0.947 ± 0.12.

In the case of `Cc1nc2c(=O)n(C)c(=O)nc-2n(C)n1`, the relative enzymatic activity was 0.881 ± 0.045.

`[O-][n+]1ccccc1[S][Zn][S]c1cccc[n+]1[O-]` had a relative enzymatic activity of 1.06 ± 0.052.

`CCCCCCCCCCCCCCCC[n+]1ccccc1.[Cl-]` had a relative enzymatic activity of 0.2 ± 0.092.

`CNC1C(O)C(OC2C(N)CC(N)C(OC3OC(C(C)O)C(O)C(O)C3N)C2O)OCC1(C)O` (stereo not drawn) yielded a relative enzymatic activity of 0.936 ± 0.045.

With `CCn1cc(C(=O)[O-])c(=O)c2cc3c(cc21)OCO3.[K+]`, the relative enzymatic activity was found to be 0.892 ± 0.14.

Compound `CN(C)[C@@H]1C(=O)[C@H](C(N)=O)C(=O)[C@@]2(O)C(=O)[C@@H]3C(=O)c4c(O)cccc4[C@@](C)(O)[C@H]3C[C@@H]12` gave a relative enzymatic activity of 0.846 ± 0.13.

With `C[CH2][Hg][S]c1ccccc1C(=O)[O-].[Na+]`, the relative enzymatic activity was found to be 1.03 ± 0.11.

The target in another test is MurA (UniProt Q3YX52). Described as above. The settings on record: 100 µM; incubation time: 2 h at 37 C. On the procedure: as §1
MurA, sequence (Q3YX52 whole entry): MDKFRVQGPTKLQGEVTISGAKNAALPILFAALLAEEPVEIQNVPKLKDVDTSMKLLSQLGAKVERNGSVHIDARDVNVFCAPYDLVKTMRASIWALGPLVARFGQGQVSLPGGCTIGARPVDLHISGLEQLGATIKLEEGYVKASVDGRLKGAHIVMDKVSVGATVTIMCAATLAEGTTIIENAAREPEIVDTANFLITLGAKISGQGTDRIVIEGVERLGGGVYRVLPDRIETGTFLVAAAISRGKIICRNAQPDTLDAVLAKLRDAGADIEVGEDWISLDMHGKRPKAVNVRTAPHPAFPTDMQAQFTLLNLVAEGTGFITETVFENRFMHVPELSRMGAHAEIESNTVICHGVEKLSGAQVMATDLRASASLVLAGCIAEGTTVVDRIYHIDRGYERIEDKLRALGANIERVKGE
The compound `Cc1c(N)nc([C@H](CC(N)=O)NC[C@@H](N)C(N)=O)nc1C(=O)N[C@H](C(=O)N[C@@H](C)[C@H](O)[C@@H](C)C(=O)N[C@@H](C(=O)NCCc1nc(-c2nc(C(=O)NCCC[S+](C)C)cs2)cs1)[C@@H](C)O)[C@@H](O[C@H]1O[C@H](CO)[C@H](O)[C@@H](O)[C@H]1O[C@H]1O[C@H](CO)[C@@H](O)[C@H](OC(N)=O)[C@@H]1O)c1cnc[nH]1` gave a relative enzymatic activity of 0.787 ± 0.087.

Turning to `CN(C)[C@@H]1C(=O)[C@@H](C(N)=O)C(=O)[C@@]2(O)C(=O)[C@H]3C(=O)c4c(O)ccc(Cl)c4[C@@](C)(O)[C@H]3C[C@@H]12`, the relative enzymatic activity was found to be 0.617 ± 0.21.

`O=S(=O)(O)O.Oc1cccc2cccnc12` registered a relative enzymatic activity of 0.768 ± 0.011.

Take `CC(=O)Oc1ccc(Cl)c2cccnc12`: the relative enzymatic activity stood at 0.873 ± 0.19.

For the compound `CN(C)[C@@H]1C(=O)C(C(N)=O)=C(O)[C@@]2(O)C(O)=C3C(=O)c4c(O)cccc4[C@](C)(O)[C@H]3C[C@@H]12`, the relative enzymatic activity is 0.144 ± 0.0081.

In turn, `Cc1c(N)nc([C@H](CC(N)=O)NC[C@@H](N)C(N)=O)nc1C(=O)N[C@H](C(=O)N[C@@H](C)[C@H](O)[C@@H](C)C(=O)N[C@@H](C(=O)NCCc1nc(-c2nc(C(=O)NCCC[S+](C)C)cs2)cs1)[C@@H](C)O)[C@@H](O[C@H]1O[C@H](CO)[C@H](O)[C@@H](O)[C@H]1O[C@H]1O[C@H](CO)[C@@H](O)[C@H](OC(N)=O)[C@@H]1O)c1c[nH]cn1` had a relative enzymatic activity of 0.863 ± 0.16.

For `Oc1cc(Cl)ccc1Oc1ccc(Cl)cc1Cl`, the relative enzymatic activity was 0.846 ± 0.081.

Take `O=[N+]([O-])C(Br)(CO)CO`: the relative enzymatic activity is 0.0632 ± 0.019.

For `CCCCCCCCCCCCCCCC[n+]1ccccc1`, the relative enzymatic activity is 0.0717 ± 0.02.

Turning to `Cn1ncnc2c(=O)n(C)c(=O)nc1-2`, the relative enzymatic activity came out at 0.129 ± 0.027.

`COP(=S)(OC)Oc1cc(Cl)c(Cl)cc1Cl` had a relative enzymatic activity of 0.585 ± 0.13.

In turn, `CC(=O)[O][Hg][c]1ccccc1` had a relative enzymatic activity of 0.474 ± 0.35.

For the compound `O=[N+]([O-])c1ccc(N(CCO)CCO)c2c1no[n+]2[O-]`, the relative enzymatic activity was determined as 0.106 ± 0.026.

With `CCCCCCCCCCCCCCCC[N+](C)(C)C.[Br-]`, the relative enzymatic activity was determined as 0.0751 ± 0.018.

Consider `O=C1C=C2C(=CCOC2O)O1` (stereo not drawn), for which the relative enzymatic activity was determined as 0.0624 ± 0.018.

For `CN[C@H]1C[C@@H](N)[C@H](O)[C@@H](O[C@@H]2O[C@H](CO)[C@H](O)[C@@H]3O[C@@]4(O[C@H]23)O[C@H]([C@@H](N)CO)[C@H](O)[C@H](O)[C@H]4O)[C@@H]1O`, the relative enzymatic activity was determined as 0.86 ± 0.2.

Turning to `CN1C(=O)[C@]23CC4=CC=C[C@H](O)[C@H]4N2C(=O)[C@@]1(CO)SS3`, the relative enzymatic activity is 0.309 ± 0.13.

With `Cc1nc2c(=O)n(C)c(=O)nc-2n(C)n1`, the relative enzymatic activity worked out at 0.131 ± 0.035.

Take `[O-][n+]1ccccc1[S][Zn][S]c1cccc[n+]1[O-]`: the relative enzymatic activity worked out at 0.109 ± 0.033.

Regarding `CCCCCCCCCCCCCCCC[n+]1ccccc1.[Cl-]`, the relative enzymatic activity stood at 0.0629 ± 0.0016.

Compound `CNC1C(O)C(OC2C(N)CC(N)C(OC3OC(C(C)O)C(O)C(O)C3N)C2O)OCC1(C)O` (stereo not drawn) yielded a relative enzymatic activity of 0.77 ± 0.12.

As for `CCn1cc(C(=O)[O-])c(=O)c2cc3c(cc21)OCO3.[K+]`, the relative enzymatic activity turned out to be 0.798 ± 0.13.

With `CN(C)[C@@H]1C(=O)[C@H](C(N)=O)C(=O)[C@@]2(O)C(=O)[C@@H]3C(=O)c4c(O)cccc4[C@@](C)(O)[C@H]3C[C@@H]12`, the relative enzymatic activity came to 0.379 ± 0.13.

The compound `C[CH2][Hg][S]c1ccccc1C(=O)[O-].[Na+]` registered a relative enzymatic activity of 0.212 ± 0.01.
